Experimental data published in PubChem BioAssay (EPA / NIEHS).
Results filed as inconclusive are left out. Activity calls are given as the source filed them. Rule for the calls, unless noted: active = hit-call score of the fitted dose curve at least 0.9, where 1 is the maximum; inactive = score below 0.9.

Key:
[1] = target: Peroxisome proliferator-activated receptor gamma (Homo sapiens) (UniProt P37231); experiment: OT_PPARg_PPARgSRC1_0480: Odyssey Thera (OT) 8-hour Protein-Complementation Assay for Peroxisome Proliferator-activated Receptor Gamma / SRC-1 Co-activator (AID 2283387; active = hit-call score of the fitted dose curve at least 0.9, where 1 is the maximum;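 note: nuclear to cytoplasmic split Venus YFP fluorescence ratio reporting PPARg SRC-1 interaction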)
Sequence of Peroxisome proliferator-activated receptor gamma (Homo sapiens) (P37231 whole entry, looked up, the tested form may be a part): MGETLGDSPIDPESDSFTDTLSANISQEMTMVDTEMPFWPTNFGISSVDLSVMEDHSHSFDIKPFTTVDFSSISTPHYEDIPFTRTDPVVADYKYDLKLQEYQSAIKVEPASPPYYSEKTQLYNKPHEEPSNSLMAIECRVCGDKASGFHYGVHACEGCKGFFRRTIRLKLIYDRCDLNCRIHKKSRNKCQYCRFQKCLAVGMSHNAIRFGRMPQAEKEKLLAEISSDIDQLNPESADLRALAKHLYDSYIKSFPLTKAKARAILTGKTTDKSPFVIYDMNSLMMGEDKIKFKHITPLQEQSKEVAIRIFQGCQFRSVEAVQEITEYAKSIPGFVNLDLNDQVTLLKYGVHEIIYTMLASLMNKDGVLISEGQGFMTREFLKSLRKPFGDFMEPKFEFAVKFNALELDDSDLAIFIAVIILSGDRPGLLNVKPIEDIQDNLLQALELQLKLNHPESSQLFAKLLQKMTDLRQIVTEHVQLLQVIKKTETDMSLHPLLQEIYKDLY
How it was run: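 Protein-fragment complementation of split Venus YFP reports PPARg/SRC-1 interaction in HEK293T (transfected 48 h before treatment), exposed 8 h. Readout: N/C fluorescence ratio at 488 nm from imaging, Draq5 for segmentation, positive fit relative to DMSO.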

[2] = target: Peroxisome proliferator-activated receptor gamma (Homo sapiens) (UniProt P37231); experiment: OT_PPARg_PPARgSRC1_1440: Odyssey Thera (OT) 24-hour Protein-Complementation Assay for Peroxisome Proliferator-activated Receptor Gamma/ SRC-1 Co-activator (AID 2283388; active = hit-call score of the fitted dose curve at least 0.9, where 1 is the maximum;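 note: nuclear to cytoplasmic ratio of reconstituted Venus YFP fluorescence in fixed imaged cells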)
How it was run: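 Readout is the 488 nm N/C fluorescence ratio from fixed, Draq5-stained HEK293T cells after 24 h compound exposure. Cells carried transiently transfected PPARg and SRC-1 fused to Venus fragments, transfected 48 h before treatment.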

[3] = read-out: Tumor necrosis factor receptor superfamily member 6 (Homo sapiens) (UniProt P25445); experiment: LTEA_HepaRG_FAS: Life Technologies and Expression Analysis (LTEA) Assay for Fas cell surface death receptor (FAS) using HepaRG (AID 2283447); conditions: mRNA level, 48 h; actives raise or lower the signal
How it was run: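 FAS transcript level was measured by TaqMan qRT-PCR against three housekeeping genes after 48 h chemical exposure. Cells were HepaRG, 0.5% DMSO vehicle, with a top concentration of 100 uM and half-log dilutions over eight points, in duplicate.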

[4] = read-out: Fatty acid synthase (Homo sapiens) (UniProt P49327); experiment: LTEA_HepaRG_FASN: Life Technologies and Expression Analysis (LTEA) Assay for Fatty Acid Synthase (FASN) using HepaRG (AID 2283448); conditions: mRNA level, 48 h; actives raise or lower the signal;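 for AC50: differentiated human HepaRG liver cells in serum-free induction medium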
How it was run: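 In human HepaRG cultures, 48 h chemical exposure (up to 100 uM, 0.5% DMSO) preceded TaqMan qRT-PCR of FASN.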

[5] = read-out: Cyclin D2 (CCND2), CCND2 (gene 894); experiment: LTEA_HepaRG_CCND2: Life Technologies and Expression Analysis (LTEA) Assay for Cyclin D2 (CCND2) using HepaRG (AID 2283449); conditions: mRNA level, 48 h; actives raise or lower the signal
How it was run: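 CCND2 transcript levels, quantified by qRT-PCR and normalised to three housekeeping genes, were fitted bidirectionally against 0.5% DMSO. HepaRG cultures were dosed 48 h in duplicate with an 8-point half-log series up to 100 uM.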

[6] = read-out: Cyclin Dependent Kinase Inhibitor 1A (CDKN1A), CDKN1A (gene 1026); experiment: LTEA_HepaRG_CDKN1A: Life Technologies and Expression Analysis (LTEA) Assay for Cyclin Dependent Kinase Inhibitor 1A (CDKN1A) using HepaRG (AID 2283450); conditions: mRNA level, 48 h; actives raise or lower the signal
How it was run: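 Expression quantified by Fluidigm qRT-PCR with ACTB, GAPDH and POLR2A normalization, fitted bidirectionally against 0.5% DMSO. Cells: HepaRG, plated 48 h then treated 48 h in serum-free induction medium, top concentration 100 uM with half-log dilutions.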

[7] = read-out: Cyclin D1 (CCND1), CCND1 (gene 595); experiment: LTEA_HepaRG_CCND1: Life Technologies and Expression Analysis (LTEA) Assay for Cyclin D1 (CCND1) using HepaRG (AID 2283451); conditions: mRNA level, 48 h; actives raise or lower the signal
How it was run: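 Expression of CCND1 was quantified by qRT-PCR on Fluidigm arrays using ACTB, GAPDH and POLR2A as reference genes. HepaRG cultures, plated 48 h beforehand, were dosed for 48 h at up to 100 uM (half-log, 8 points) in 0.5% DMSO.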

[8] = read-out: catalase (CAT), CAT (gene 847); experiment: LTEA_HepaRG_CAT: Life Technologies and Expression Analysis (LTEA) Assay for catalase (CAT) using HepaRG (AID 2283452); conditions: mRNA level, 48 h; actives raise or lower the signal;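 for AC50: TaqMan qRT-PCR signal normalized to ACTB GAPDH and POLR2A housekeeping genes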
How it was run: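 Expression of CAT was quantified by TaqMan qRT-PCR with ACTB/GAPDH/POLR2A normalization after 48 h chemical exposure of HepaRG. Eight-point half-log series, top 100 uM, in 0.5% DMSO; gain or loss fitted against vehicle.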

[9] = read-out: flavin-containing dimethylaniline monooxygenases 3 (FMO3), FMO3 (gene 2328); experiment: LTEA_HepaRG_FMO3: Life Technologies and Expression Analysis (LTEA) Assay for flavin-containing dimethylaniline monooxygenases 3 (FMO3) using HepaRG (AID 2283453); conditions: mRNA level, 48 h; actives raise or lower the signal;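 for AC50: differentiated human HepaRG liver cells in serum-free induction medium; FMO3 transcript by TaqMan qRT-PCR normalized to ACTB GAPDH and POLR2A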
How it was run: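 Eight-point concentration-response in serum-free HepaRG cultures (top 100 uM, 0.5% DMSO, 48 h). Read-out: FMO3 mRNA level normalized to three endogenous control genes, fitted bidirectionally versus vehicle.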

[10] = read-out: Cytochrome P450 (CYP1A1), CYP1A1 (gene 1543); experiment: LTEA_HepaRG_CYP1A1: Life Technologies and Expression Analysis (LTEA) Assay for Cytochrome P450 (CYP1A1) using HepaRG (AID 2283454); conditions: mRNA level, 48 h; actives raise or lower the signal
How it was run: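 CYP1A1 transcript levels measured by Fluidigm qRT-PCR against three housekeeping genes, 48 h after chemical dosing of human HepaRG cells (highest concentration 100 uM, half-log steps, 0.5% DMSO vehicle). Gain or loss of signal fitted relative to DMSO.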

[11] = read-out: CFLAR gene, CFLAR (gene 8837); experiment: LTEA_HepaRG_CFLAR: Life Technologies and Expression Analysis (LTEA) Assay for CFLAR gene using HepaRG (AID 2283455); conditions: mRNA level, 48 h; actives raise or lower the signal
How it was run: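 Transcript level by qRT-PCR (normalized to ACTB, GAPDH and POLR2A) after 48 h chemical exposure of HepaRG cells, top concentration 100 uM with half-log steps, 0.5% DMSO vehicle, duplicates; fitted bidirectionally against DMSO baseline.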

[12] = CEETOX_H295R_OHPROG: CeeTox H295R High-throughput Steroidogenesis Assay for OH-Progesterone (OHPROG) (AID 2283435); conditions: actives raise or lower the signal;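 for AC50: 17alpha-hydroxyprogesterone secreted into medium measured by HPLC-MS/MS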
How it was run: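 Human adrenocortical H295R cells, passage 10 or lower, were treated with chemical for 48 h after forskolin priming, and hormone output in the medium was quantified by LC-MS/MS.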

[13] = CEETOX_H295R_CORTIC: CeeTox H295R High-throughput Steroidogenesis Assay for Corticosterone (CORTIC) (AID 2283437); conditions: actives raise or lower the signal;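 for AC50: human H295R adrenal cells prestimulated with forskolin before chemical exposure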
How it was run: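 Medium corticosterone was quantified by tandem mass spectrometry following 48 hours of chemical exposure (0.1% DMSO) in human H295R cells previously stimulated 48 hours with 10 uM forskolin. Viability checked by MTT; chemicals diluted and retested when viability fell below 70%.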

[14] = CEETOX_H295R_CORTISOL: CeeTox H295R High-throughput Steroidogenesis Assay for Cortisol (AID 2283438); conditions: actives raise or lower the signal;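 note: cortisol secreted into medium quantified by LC-MS/MS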
How it was run: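 Steroidogenesis in H295R, per modified OECD 456: 48 h forskolin (10 uM), then 48 h exposure, 0.1% DMSO. Cortisol by extraction and tandem MS; viability by MTT (570/650 nm); cytotoxic chemicals diluted and re-tested.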

[15] = CEETOX_H295R_DOC: CeeTox H295R High-throughput Steroidogenesis Assay for DOC (AID 2283439); conditions: actives raise or lower the signal
How it was run: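 H295R, fsk 10 uM ×48 h pre, cmpd ×48 h (0.1% DMSO). Media → MTBE extr. → LC-MS/MS, DOC. Bidirectional fit vs DMSO; MTT viability same wells, re-test diluted if <70%.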

[16] = CEETOX_H295R_PROG: CeeTox H295R High-throughput Steroidogenesis Assay for Progesterone (PROG) (AID 2283442); conditions: actives raise or lower the signal;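 for AC50: human H295R adrenal cells primed with 10 µM forskolin before dosing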
How it was run: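 Progesterone secreted by human H295R cells was measured by LC-MS/MS following 48 h chemical exposure at 0.1% DMSO, preceded by 48 h forskolin (10 uM) stimulation. Same-well MTT viability; cytotoxic concentrations diluted 10- or 100-fold and retested.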

[17] = CEETOX_H295R_ESTRADIOL: CeeTox H295R High-throughput Steroidogenesis Assay for Estradiol (AID 2283440); conditions: actives raise or lower the signal;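 note: estradiol secreted into medium quantified by LC-MS/MS after dansyl derivatisation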
How it was run: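 Estradiol in spent medium measured by LC-MS/MS after dansyl chloride derivatisation. Forskolin-primed (10 uM, 48 h) human adrenal H295R cells received test chemical 48 h at 0.1% DMSO; concentrations lowered until MTT viability >/=70%.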

[18] = CEETOX_H295R_ESTRONE: CeeTox H295R High-throughput Steroidogenesis Assay for Estrone (AID 2283441); conditions: actives raise or lower the signal;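 note: estrone secreted into medium measured by LC-MS/MS after dansyl derivatization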;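 for AC50: human adrenal H295R cells prestimulated with forskolin for two days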
How it was run: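 Forskolin-stimulated H295R cells are treated 48 h with chemical, and estrone in the medium is measured by LC-MS/MS. Activity is fitted in both directions relative to DMSO controls, with chemicals diluted until MTT viability reaches at least 70%.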

[19] = read-out: Forkhead box O1 (FOXO1), FOXO1 (gene 2308); experiment: LTEA_HepaRG_FOXO1: Life Technologies and Expression Analysis (LTEA) Assay for Forkhead box O1 (FOXO1) using HepaRG (AID 2283456); conditions: mRNA level, 48 h; actives raise or lower the signal
How it was run: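 FOXO1 transcript quantified by qRT-PCR after 48 h chemical exposure (top 100 uM, half-log steps, 0.5% DMSO) of HepaRG cells, housekeeping-normalized (ACTB/GAPDH/POLR2A). Changes fitted in both directions relative to vehicle.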

[20] = CEETOX_H295R_ANDR: CeeTox H295R High-throughput Steroidogenesis Assay for Androstenedione (ANDR) (AID 2283436); conditions: actives raise or lower the signal
How it was run: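 Medium from 48 h chemical-treated H295R adrenal cells was extracted with MTBE and androstenedione measured by LC-MS/MS. Activity was fit in both directions relative to DMSO. Cytotoxic concentrations were re-tested after dilution until MTT viability reached ≥70%.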

Measured: AC50

Sequence of Fatty acid synthase (Homo sapiens) (P49327 whole entry, looked up): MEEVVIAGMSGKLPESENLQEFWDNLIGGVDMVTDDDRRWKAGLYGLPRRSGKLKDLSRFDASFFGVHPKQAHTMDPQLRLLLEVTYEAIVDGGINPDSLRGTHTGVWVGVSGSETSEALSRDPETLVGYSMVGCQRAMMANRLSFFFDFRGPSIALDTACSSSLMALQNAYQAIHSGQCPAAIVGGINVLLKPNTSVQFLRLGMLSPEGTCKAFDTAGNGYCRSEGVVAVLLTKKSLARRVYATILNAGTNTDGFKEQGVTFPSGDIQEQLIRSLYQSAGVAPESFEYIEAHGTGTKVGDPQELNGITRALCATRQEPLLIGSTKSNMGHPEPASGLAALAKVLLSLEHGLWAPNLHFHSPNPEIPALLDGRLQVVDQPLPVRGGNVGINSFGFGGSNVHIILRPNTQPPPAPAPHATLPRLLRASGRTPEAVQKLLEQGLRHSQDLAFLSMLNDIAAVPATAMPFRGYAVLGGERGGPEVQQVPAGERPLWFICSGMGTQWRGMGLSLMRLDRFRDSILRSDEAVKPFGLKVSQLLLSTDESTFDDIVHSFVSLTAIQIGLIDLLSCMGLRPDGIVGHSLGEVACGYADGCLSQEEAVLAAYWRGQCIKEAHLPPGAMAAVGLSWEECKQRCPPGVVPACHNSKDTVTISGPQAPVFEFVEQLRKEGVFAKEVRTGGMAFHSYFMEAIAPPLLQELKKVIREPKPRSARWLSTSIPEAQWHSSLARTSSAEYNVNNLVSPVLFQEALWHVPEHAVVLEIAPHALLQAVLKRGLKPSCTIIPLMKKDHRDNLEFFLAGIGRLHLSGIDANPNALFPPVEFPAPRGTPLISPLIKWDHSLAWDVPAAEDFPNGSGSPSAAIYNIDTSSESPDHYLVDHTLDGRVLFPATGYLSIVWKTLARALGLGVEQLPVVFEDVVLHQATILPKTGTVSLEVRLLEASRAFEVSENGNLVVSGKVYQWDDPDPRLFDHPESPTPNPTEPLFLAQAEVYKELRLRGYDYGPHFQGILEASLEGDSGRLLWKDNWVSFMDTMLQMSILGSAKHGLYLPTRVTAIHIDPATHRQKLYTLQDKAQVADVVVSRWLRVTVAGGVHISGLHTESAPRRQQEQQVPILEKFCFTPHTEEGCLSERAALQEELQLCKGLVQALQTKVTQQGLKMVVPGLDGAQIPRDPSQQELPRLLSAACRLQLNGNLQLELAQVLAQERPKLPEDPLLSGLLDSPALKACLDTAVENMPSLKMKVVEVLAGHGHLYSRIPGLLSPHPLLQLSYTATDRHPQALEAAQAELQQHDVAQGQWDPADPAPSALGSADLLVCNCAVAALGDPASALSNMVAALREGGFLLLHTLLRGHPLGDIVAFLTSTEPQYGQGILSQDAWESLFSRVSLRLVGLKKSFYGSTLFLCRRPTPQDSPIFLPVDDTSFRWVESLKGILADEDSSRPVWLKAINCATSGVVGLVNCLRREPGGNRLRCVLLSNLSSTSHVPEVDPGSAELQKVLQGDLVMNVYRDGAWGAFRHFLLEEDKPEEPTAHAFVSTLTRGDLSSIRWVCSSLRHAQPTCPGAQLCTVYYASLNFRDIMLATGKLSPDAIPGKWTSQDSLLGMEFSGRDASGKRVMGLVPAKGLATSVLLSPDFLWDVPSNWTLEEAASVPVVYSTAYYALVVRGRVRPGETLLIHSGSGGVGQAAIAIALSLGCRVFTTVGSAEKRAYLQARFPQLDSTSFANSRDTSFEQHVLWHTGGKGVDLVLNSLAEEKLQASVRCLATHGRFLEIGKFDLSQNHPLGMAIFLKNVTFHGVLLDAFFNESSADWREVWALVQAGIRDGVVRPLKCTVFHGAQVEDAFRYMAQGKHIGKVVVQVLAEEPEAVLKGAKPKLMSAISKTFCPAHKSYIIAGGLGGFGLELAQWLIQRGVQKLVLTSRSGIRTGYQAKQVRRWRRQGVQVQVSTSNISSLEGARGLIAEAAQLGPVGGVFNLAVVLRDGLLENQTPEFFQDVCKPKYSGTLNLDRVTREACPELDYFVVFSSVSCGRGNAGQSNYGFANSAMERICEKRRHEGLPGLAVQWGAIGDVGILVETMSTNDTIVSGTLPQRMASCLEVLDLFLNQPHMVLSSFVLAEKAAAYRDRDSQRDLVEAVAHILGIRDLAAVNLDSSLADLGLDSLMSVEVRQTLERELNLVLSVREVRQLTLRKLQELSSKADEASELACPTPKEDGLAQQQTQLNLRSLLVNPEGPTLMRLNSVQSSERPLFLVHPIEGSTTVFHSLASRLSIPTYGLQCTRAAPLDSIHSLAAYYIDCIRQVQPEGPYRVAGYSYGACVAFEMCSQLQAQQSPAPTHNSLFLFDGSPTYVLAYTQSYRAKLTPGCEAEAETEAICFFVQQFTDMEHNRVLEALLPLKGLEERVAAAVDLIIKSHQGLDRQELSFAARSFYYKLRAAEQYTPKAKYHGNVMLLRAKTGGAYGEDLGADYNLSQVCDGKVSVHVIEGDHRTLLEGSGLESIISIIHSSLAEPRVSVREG

Oc1c(Cl)c(Cl)c(Cl)c(Cl)c1Cl
inactive: [1] | [2] | [5] | [6] | [7]
active: [3] 6.31 µM | [4] 1.87 µM | [8] 2.73 µM | [9] 4.5 µM | [10] 7.23 µM | [11] 2.17 µM

CCSC(=O)N(CC)C1CCCCC1
inactive: [1] | [2] | [12] | [13] | [14] | [15] | [16] | [3] | [4] | [5] | [6] | [7] | [8] | [9] | [10] | [11]

Nc1ccc(-c2ccc(N)cc2)cc1
inactive: [1] | [2] | [17] | [18] | [3] | [4] | [5] | [6] | [7] | [8] | [9] | [11] | [19]
active: [12] 37.4 µM | [13] 2.96 µM | [14] 65.8 µM | [15] 17.7 µM | [16] 15.2 µM | [10] 50 µM

c1cc2ccc3cccc4ccc(c1)c2c34
inactive: [1] | [2] | [13] | [14] | [3] | [4] | [6] | [7] | [8] | [9] | [11] | [19]
active: [12] 27.1 µM | [20] 35.9 µM | [15] 14.5 µM | [16] 13.9 µM | [5] 5 µM | [10] 24.3 µM

Cc1ccccc1CO[C@@H]1C[C@@]2(C(C)C)CC[C@]1(C)O2
active: [20] 50 µM | [10] 44.4 µM
inactive: [1] | [2] | [12] | [16] | [3] | [4] | [5] | [6] | [7] | [8] | [9] | [11] | [19]

Oc1ccc(Cl)cc1Cl
active: [12] 22.2 µM | [17] 17 µM | [18] 24.4 µM
inactive: [1] | [2] | [13] | [14] | [15] | [16] | [3] | [4] | [5] | [7] | [8] | [9] | [10] | [11]

CCOP(=S)(OCC)SCSC(C)(C)C
inactive: [1] | [2] | [16] | [3] | [4] | [5] | [6] | [7] | [8] | [9] | [10] | [11]
